Laboratory results as given in PubChem BioAssay (NCATS).
Values joined by “and” are separate entries in the source; they are usually repeats but may differ in a detail not shown here. Equal entries are not always repeated. Results filed as inconclusive are left out. Some structures have more than one record in an assay (separate samples or runs), and their calls can disagree. Active and inactive are the calls of the source. The call rests on the fitted dose curve; in most records, active means well fitted curve in the direction sought with a large enough effect; inconclusive means small, poorly fitted or top-dose-only effect, or another doubt; inactive means no such curve, though single readings can be large; an effect the other way counts as inactive or inconclusive.

Tests used:
MKL-1 = assay: qHTS assay to identify novel small-molecules to repurpose for Merkel cell carcinoma treatment (AID 1296009); settings: MCC and control cell lines, CellTiter-Glo viability, 72 h; series mostly up to 46 µM; further: nearly all actives have a fitted effect of over 60% in size; further: potency means the concentration at half of the fitted maximal effect
Outline: (§1)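 qHTS format: cells treated with library compounds in DMSO across 8 (NPC) or 11 (MIPE) concentrations. Readout after 72 hr at 37 degree celsius was CellTiter-Glo luminescence.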

MKL-2 = assay: as above; settings: MCC and control cell lines, CellTiter-Glo viability, 72 h; series mostly up to 46 µM
Outline: as §1

UISO = assay: as above; settings: MCC and control cell lines, CellTiter-Glo viability, 72 h; series mostly up to 46 µM
Outline: as §1

WaGa = assay: as above; settings: MCC and control cell lines, CellTiter-Glo viability, 72 h; series mostly up to 46 µM
Outline: as §1

C33A = assay: Primary qHTS to identify gynecologic anti-cancer compounds using libraries of approved drugs and bioactive compounds (AID 1345084); settings: Gynecologic cancer cell panel viability, ATPlite luminescence, 48 h; series mostly up to 57.5 µM; further: nearly all actives have a fitted effect of over 55% in size; further: potency means the concentration at half of the fitted maximal effect
Outline: (§2)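 Five-concentration response, 48 h; readout is ATP-driven luciferase luminescence.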

CASKI = assay: as above; settings: Gynecologic cancer cell panel viability, ATPlite luminescence, 48 h; series mostly up to 57.5 µM
Outline: as §2

HeLa = assay: as above; settings: Gynecologic cancer cell panel viability, ATPlite luminescence, 48 h; series mostly up to 57.5 µM
Outline: as §2

Hek293T = assay: as above; settings: Gynecologic cancer cell panel viability, ATPlite luminescence, 48 h, control line for the selectivity index; series mostly up to 57.5 µM
Outline: as §2

JEG-3 = assay: as above; settings: Gynecologic cancer cell panel viability, ATPlite luminescence, 48 h; series mostly up to 57.5 µM
Outline: as §2

PA-1 = assay: as above; settings: Gynecologic cancer cell panel viability, ATPlite luminescence, 48 h; series mostly up to 57.5 µM
Outline: as §2

Tov-21-G = assay: as above; settings: Gynecologic cancer cell panel viability, ATPlite luminescence, 48 h; series mostly up to 57.5 µM
Outline: as §2

Tov112D = assay: as above; settings: Gynecologic cancer cell panel viability, ATPlite luminescence, 48 h; series mostly up to 57.5 µM
Outline: as §2

[1] = qHTS assay to identify inhibitors of the type 1 interferon - major histocompatibility complex class I in skeletal muscle: Counter screen cell viability and HiBit confirmation (AID 1347412); settings: iHSKM muscle cells + IFN-b, HiBiT or CellTiter-Glo, 24 h; Potency: HiBiT; Viability, at 45.9 µM (top of the series); further: nearly all actives have a fitted effect of over 60% in size
Outline: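 HLA-B*08:01–HiBiT knock-in immortalized human myoblasts (C25cl48) stimulated with 4.0 ng/ml human IFN-beta and dosed with compound in a 12-point 1:3 titration (top final 46 uM). After 24 hrs at 37 C, HiBiT lytic luminescence or CellTiter Glo ATP read out.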

Es-2 = assay: Primary qHTS to identify gynecologic anti-cancer compounds using libraries of approved drugs and bioactive compounds (AID 1345084); settings: Gynecologic cancer cell panel viability, ATPlite luminescence, 48 h; series mostly up to 57.5 µM; further: nearly all actives have a fitted effect of over 55% in size; further: potency means the concentration at half of the fitted maximal effect
Outline: as §2

OV90 = assay: as above; settings: Gynecologic cancer cell panel viability, ATPlite luminescence, 48 h; series mostly up to 57.5 µM
Outline: as §2

SKOV3 = assay: as above; settings: Gynecologic cancer cell panel viability, ATPlite luminescence, 48 h; series mostly up to 57.5 µM
Outline: as §2

[2] = Drug repurposing screens with cells derived from glioblastoma tumor samples (AID 1345199); settings: GBM patient neurospheres viability, ATP luminescence, 48 h; further: nearly all actives have a fitted effect of over 40% in size; further: potency means the concentration at half of the fitted maximal effect
Outline: (§3)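 Four patient lines of CD133+ GBM neurospheres were screened at several concentrations; hits were retested in those lines plus three slower-growing GBM lines, using 48-hour treatment and ATP-based viability.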

astro = assay: as above; settings: viability, ATP luminescence, 48 h; series mostly up to 45.9 µM
Outline: as §3

NIH3T3 = assay: qHTS assay to identify novel small-molecules to repurpose for Merkel cell carcinoma treatment (AID 1296009); settings: MCC and control cell lines, CellTiter-Glo viability, 72 h; series mostly up to 44.8 µM; further: nearly all actives have a fitted effect of over 60% in size; further: potency means the concentration at half of the fitted maximal effect
Outline: as §1

CAOV3 = assay: Primary qHTS to identify gynecologic anti-cancer compounds using libraries of approved drugs and bioactive compounds (AID 1345084); settings: Gynecologic cancer cell panel viability, ATPlite luminescence, 48 h; series mostly up to 57.5 µM; further: nearly all actives have a fitted effect of over 55% in size; further: potency means the concentration at half of the fitted maximal effect
Outline: as §2

[3] = at 45.9 µM (top of the series), tumour line B
[4] = at 45.9 µM (top of the series), tumour line D
[5] = at 46 µM (top of the series), tumour line A
[6] = at 46.1 µM (top of the series), tumour line C
On the % scale 0 is the no-effect control and ±100 the full control effect.

Fc1ccc([C@@H]2CCNC[C@H]2COc2ccc3c(c2)OCO3)cc1
inactive: Potency (MKL-1) | Potency (MKL-2) | Potency (UISO) | Potency (WaGa) | Potency (C33A) | Potency (CASKI) | Potency (HeLa) | Potency (Hek293T) | Potency (JEG-3) | Potency (PA-1) | Potency (Tov-21-G) | Potency (Tov112D) | Potency [1]

Cn1c(=O)c2[nH]cnc2n(C)c1=O
inactive: Potency (C33A) | Potency (CASKI) | Potency (Es-2) | Potency (HeLa) | Potency (Hek293T) | Potency (JEG-3) | Potency (OV90) | Potency (PA-1) | Potency (SKOV3) | Potency (Tov-21-G) | Potency (Tov112D) | activity, negative = cell killing [2, 3] -8.57% | activity, negative = cell killing [2, 4] -12.3% | activity, negative = cell killing [2, 5] -8.84% | activity, negative = cell killing [2, 6] -5.36% | Potency (astro)

CCCCc1oc2ccccc2c1C(=O)c1cc(I)c(OCCN(CC)CC)c(I)c1
active: Potency (MKL-2) 13.3 µM | Potency ([2]; tumour line A) 7.08 µM | Potency ([2]; tumour line B) 25.1 µM | Potency ([2]; tumour line D) 11.2 µM
inactive: Potency (UISO) | Potency (WaGa) | Potency (C33A) | Potency (CASKI) | Potency (Es-2) | Potency (HeLa) | Potency (Hek293T) | Potency (JEG-3) | Potency (OV90) | Potency (PA-1) | Potency (Tov-21-G) | Potency (Tov112D) | activity, negative = cell killing [2, 6] 2%

OCCN(CCO)c1nc(N2CCCCC2)c2nc(N(CCO)CCO)nc(N3CCCCC3)c2n1
inactive: Potency (MKL-1) | outcome (NIH3T3) | Potency (UISO) | Potency (WaGa) | Potency (C33A) | Potency (CAOV3) | Potency (CASKI) | Potency (Es-2) | Potency (Hek293T) | Potency (JEG-3) | Potency (PA-1) | Potency (SKOV3) | Potency (Tov-21-G) | Potency (Tov112D) | activity, negative = cell killing [2, 3] -2.66% | activity, negative = cell killing [2, 4] -18.5% | activity, negative = cell killing [2, 5] -9.97% | activity, negative = cell killing [2, 6] 1.47%

OCCN1CCN(CCCN2c3ccccc3Sc3ccc(C(F)(F)F)cc32)CC1
active: Potency (MKL-1) 21.1 µM | Potency (MKL-2) 20.9 µM and 21.1 µM | Potency (WaGa) 20.9 µM | Potency ([2]; tumour line A) 1.26 µM | Potency ([2]; tumour line D) 10 µM
inactive: Potency (UISO) | Potency (C33A) | Potency (Es-2) | Potency (HeLa) | Potency (JEG-3) | Potency (PA-1) | Potency (SKOV3) | Potency (Tov-21-G) | Potency (Tov112D) | activity, negative = cell killing [2, 6] -28.6% | Potency [1]

CC[C@@]1(O)C(=O)OCc2c1cc1n(c2=O)Cc2cc3c(CN(C)C)c(O)ccc3nc2-1
inactive: Potency (HeLa) | activity, negative = cell killing [2, 6] -20.9%
active: Potency (MKL-1) 21.1 nM and 93.5 nM | Potency (MKL-2) 4.2 nM and 13.2 nM | Potency (UISO) 237 nM and 46.9 nM | Potency (WaGa) 3.8 nM and 26.4 nM | Potency (C33A) 2.51 µM and 7.08 µM | Potency (CASKI) 1.26 µM and 4.47 µM | Potency (Es-2) 2 µM | Potency (Hek293T) 8.91 µM | Potency (PA-1) 447 nM and 1.58 µM | Potency (SKOV3) 14.1 µM | Potency (Tov-21-G) 31.6 µM | Potency (Tov112D) 316 nM and 1.41 µM | Potency ([2]; tumour line A) 0.891 µM | Potency ([2]; tumour line D) 3.55 µM | Potency (astro) 17.8 µM

O=C(Nc1ccc([N+](=O)[O-])cc1Cl)c1cc(Cl)ccc1O
active: Potency (UISO) 3.26 µM | Potency (WaGa) 4.61 µM | Potency (C33A) 2.51 µM | Potency (CASKI) 6.31 µM | Potency (Es-2) 2.51 µM | Potency (HeLa) 1.26 µM | Potency (Hek293T) 1.78 µM | Potency (JEG-3) 2.82 µM | Potency (PA-1) 2 µM | Potency (SKOV3) 3.98 µM | Potency (Tov-21-G) 3.55 µM | Potency (Tov112D) 2 µM | Potency (astro) 0.282 µM
inactive: Potency (OV90)

CN1CCN(CCCN2c3ccccc3Sc3ccc(Cl)cc32)CC1
inactive: Potency (UISO) | Potency (C33A) | Potency (CASKI) | Potency (Es-2) | Potency (HeLa) | Potency (Hek293T) | Potency (JEG-3) | Potency (SKOV3) | Potency (Tov-21-G) | Potency (Tov112D)
active: Potency (MKL-1) 16.6 µM | Potency (MKL-2) 11.8 µM

COc1cc2c(c(OC)c1OC)-c1ccc(OC)c(=O)cc1[C@@H](NC(C)=O)CC2
inactive: Potency (MKL-2) | Potency (UISO) | Potency (WaGa) | Potency (CAOV3)
active: Potency (OV90) 0.282 µM

CC(COc1ccccc1)N(CCCl)Cc1ccccc1 (stereo not drawn)
inactive: Potency (C33A) | Potency (CASKI) | Potency (Es-2) | Potency (HeLa) | Potency (Hek293T) | Potency (JEG-3) | Potency (OV90) | Potency (PA-1) | Potency (SKOV3) | Potency (Tov-21-G) | Potency (Tov112D) | activity, negative = cell killing [2, 3] -26.4% | activity, negative = cell killing [2, 6] -13%
active: Potency ([2]; tumour line A) 20 µM

O=C(C1CCCCC1)N1CC(=O)N2CCc3ccccc3C2C1 (stereo not drawn)
inactive: Potency (C33A) | Potency (CASKI) | Potency (Es-2) | Potency (HeLa) | Potency (Hek293T) | Potency (JEG-3) | Potency (OV90) | Potency (PA-1) | Potency (SKOV3) | Potency (Tov-21-G) | Potency (Tov112D) | activity, negative = cell killing [2, 3] -15.1% | activity, negative = cell killing [2, 4] -7.27% | activity, negative = cell killing [2, 6] -6.57% | Potency (astro)

CN(Cc1cnc2nc(N)nc(N)c2n1)c1ccc(C(=O)N[C@@H](CCC(=O)O)C(=O)O)cc1
active: Potency (MKL-1) 10.5 µM | Potency (HeLa) 0.199 µM | Potency (Hek293T) 0.158 µM | Potency (JEG-3) 0.316 µM | Potency (Tov-21-G) 0.1 µM
inactive: Potency (MKL-2) | Potency (SKOV3) | activity, negative = cell killing [2, 3] 5.57% | activity, negative = cell killing [2, 4] 3.85% | activity, negative = cell killing [2, 5] 1.95% | activity, negative = cell killing [2, 6] -0.888%

COc1ccc(CCN(C)CCCC(C#N)(c2ccc(OC)c(OC)c2)C(C)C)cc1OC (stereo not drawn)
active: Potency ([2]; tumour line A) 10 µM | Potency ([2]; tumour line B) 35.5 µM
inactive: Potency (MKL-1) | Potency (MKL-2) | Potency (UISO) | Potency (WaGa) | Potency (C33A) | Potency (CASKI) | Potency (Es-2) | Potency (HeLa) | Potency (Hek293T) | Potency (JEG-3) | Potency (PA-1) | Potency (SKOV3) | Potency (Tov-21-G) | Potency (Tov112D) | activity, negative = cell killing [2, 6] -2.06%

CNCCCC12CCC(c3ccccc31)c1ccccc12
inactive: Potency (HeLa) | Potency (Hek293T) | Potency (JEG-3) | Potency (Tov-21-G) | Potency (Tov112D) | activity, negative = cell killing [2, 6] 31.2%
29.9 µM (active) and inactive: Potency (WaGa)
active: Potency (MKL-2) 23.5 µM | Potency (OV90) 17.8 µM | Potency (SKOV3) 11.2 µM | Potency ([2]; tumour line A) 7.94 µM | Potency ([2]; tumour line B) 17.8 µM | Potency ([2]; tumour line D) 22.4 µM
